TTR transcr act = TTR transcription activation, primary screen | SH-SY5Y TTR promoter Gaussia luciferase, luminescence; 100% = recombinant luciferase protein wells | activation, % at 16.7 µM | hit rate 1.3% among 92,000 | AID 1117267;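 active = activation above the mean of all tested compounds plus 3 SD, cut at about 9.5% in these data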;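 also: cells exposed to compounds for one day before reading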
TTR inh HuH7 = counter-screen for TTR activators: TTR transcription inhibitors in HuH7 cells. shares compounds with TTR transcr act. HuH7 TTR promoter-Gaussia luciferase reporter, luminescence. inhibition, % at 16.7 µM. hit rate 4% among 1,100. AID 1117279;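 active = average inhibition above the solvent-only control wells' mean plus 3 SD, cut at about 15% in these data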;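 also: inhibitors lower well luminescence so higher value means more inhibition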
TTR act confirm = human TTR transcription activation, confirmation; shares compounds with TTR transcr act; SHSY5Y TTR promoter Gaussia luciferase, luminescence; 100% = purified Lucia enzyme wells, no cells; activation, % at 16.7 µM; 1,100 tested, under 10 active; AID 1117280;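 active = mean activation above a set limit taken from the earlier primary screen, cut at about 11% in these data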
A number is an active result; i = inactive. Many of the other results were omitted from the sample, so hits are more common in it than they were.

SMILES	TTR transcr act	others
CCOC(=O)CNC(=O)N1Cc2ccc(Br)cc2-n2nncc2C1	i
CC12Cc3cnoc3C=C1CCC1C2CCC2(C)C1CCC2(C)O (centres undefined)	i
CN1C(=O)C(Cc2ccccc2)C(=O)N(C)C1=O	i
Cc1ccc2cc(C=C(C#N)C#N)c(Cl)nc2c1	i
c1cc(OCCN2CC2)ccn1	10	TTR inh HuH7=i;TTR act confirm=i
COc1ccc(C(=O)Nc2cccc(S(=O)(=O)NCc3ccco3)c2)cc1	11	TTR inh HuH7=i;TTR act confirm=i
O=C(C(=O)N1CCC2(CC1)OCCO2)c1c[nH]c2ccccc12	11	TTR inh HuH7=i;TTR act confirm=i
COC(=O)C1C(c2ccc(C)cc2)CC2CCC1N2C (centres undefined)	i
Cc1nc(C)c(C(=O)NN=Cc2ccc(N(CCCl)CCCl)cc2)s1	i
O=c1[nH]c(O)c(N=Nc2ccc(SC(F)F)cc2)c(=O)[nH]1	i
CN1CC2CN(Cc3ccccc3)S(=O)(=O)C2C1 (centres undefined)	i
CCN1CCN(C(=O)COc2ccc3oc4c(c3c2)CCCC4)CC1	i
O=C(N/N=C/c1c(O)n(-c2ccccc2)c(=O)[nH]c1=O)c1ccncc1	13	TTR inh HuH7=i;TTR act confirm=i
NC(Cc1ccc(O)cc1)C(=O)NN=Cc1ccc(N(CCCl)CCCl)cc1 (centres undefined)	i
CCOc1cccc(=NC2CCCCC2)c2c(C)n(C)c(C)c12	i
COc1ccc(CCN)cc1S(N)(=O)=O	i
COc1ccc(Cn2c(N)c(C(=O)NCc3ccco3)c3nc4ccccc4nc32)cc1OC	i
COC(=O)C1=C(c2cccc(C#N)c2)C[C@@H]2CC[C@H]1N2C(=O)NCc1cccc2ccccc12	i
CC1CC(C)OP(=O)(OCCC#N)O1 (centres undefined)	i
OC1(c2ccc(F)cc2)CC2CCC(C1)N2Cc1nnnn1C1CCCCC1 (centres undefined)	23	TTR inh HuH7=i;TTR act confirm=i
Cc1cccc(-n2c(O)c(/C=N/NC(=O)c3ccncc3)c(=O)[nH]c2=O)c1	i
C=CCn1c(O)c(C(CC)=NCc2ccc3c(c2)OCO3)c(=O)[nH]c1=O	i
CCOC(=O)N1CCC(NC(=O)CCc2nc(C3=CCN(C)CC3)no2)CC1	10	TTR inh HuH7=i;TTR act confirm=i
CCOC1=C(N2CC2)C(=O)C(OCC)=C(N2CC2)C1=O	i
Cc1c(C(=O)N2CCC3(CC2)OCCO3)sc2ncnc(N3CCc4ccccc4C3)c12	i
SMILES	TTR transcr act	others
CC(=O)OC1C=CC2[C@H]3Cc4ccc(O)c5c4[C@@]2(CCN3C)C1O5 (some centres undefined)	17	TTR inh HuH7=i;TTR act confirm=i
COc1ccc2c(c1O)C13CCN(C)C(C2)C1CCC(=O)C3 (centres undefined)	24	TTR inh HuH7=i;TTR act confirm=i
Cc1cccc(N=Cc2c(O)n(-c3ccccc3C)c(=O)[nH]c2=O)c1	13	TTR inh HuH7=i;TTR act confirm=i
OC(CN1CCCCC1)c1c[nH]c2ccccc12 (centres undefined)	i
C=CCN1CC[C@]23c4c5ccc(O)c4OC2C(=O)CC[C@@]3(O)[C@H]1C5 (some centres undefined)	i
CN(C)C(CNC(=O)Cc1c(Cl)cccc1Cl)c1ccccc1 (centres undefined)	i
O=C(NCCCn1ccnc1)C(Cl)(Cl)Cl	i
COC(=O)C1=C(c2ccc(OC(F)(F)F)cc2)C[C@@H]2CC[C@H]1N2C(=O)NC1CC1	10	TTR inh HuH7=i;TTR act confirm=i
CCNC(=S)NCCC1=c2ccccc2=N/C1=C\c1c(O)n(C)c(=O)n(C)c1=O	i
CCC(=NCc1cccnc1)c1c(O)n(-c2ccccc2)c(=O)[nH]c1=O	i
c1ccc(CC(NCc2ccco2)c2ccccc2)cc1 (centres undefined)	i
CN1C(=O)C(C2CCCCC2)C(=O)N(C)C1=O	i
CCCC(C)C1(CC)C(=O)NC(=O)N=C1N (centres undefined)	i
CC[C@H](OC(C)=O)C(C[C@H](C)N(C)C)(c1ccccc1)c1ccccc1	i
COC(=O)C1=C(c2ccc(S(C)(=O)=O)cc2)C[C@@H]2CC[C@H]1N2C(=O)NCc1ccc(C(F)(F)F)cc1	i
C=CCn1c(O)c(C(CC)=Nc2cccc(C(=O)O)c2)c(=O)[nH]c1=O	i
COC(=O)C1=C(c2ccc(F)cc2OCc2ccccc2)C[C@@H]2CC[C@H]1N2C(=O)NCc1ccco1	15	TTR inh HuH7=i;TTR act confirm=i
Brc1ccc2c(c1)-n1nncc1CN(CC1CCCCC1)C2	i
COc1ccc(-n2c(C)cc(C(=O)C[N+]34CCN(CC3)CC4)c2C)cc1	9.9	TTR inh HuH7=i;TTR act confirm=i
COC(=O)C1=C(c2cc3ccccc3s2)C[C@@H]2CC[C@H]1N2C	14
CCOP(=S)(OCC)SCSP(=S)(OCC)OCC	i
CCc1ccc(-n2c(O)c(C(C)=O)c(=O)[nH]c2=O)cc1 (tested in a mixture with another compound)	i
COc1ccc2c3c1OC1C(=O)CC[C@@]4(O)[C@@H](C2)N(C)CC[C@]314 (some centres undefined)	i
O=C1CC(=O)N(c2ccc(Cl)cc2)C(=O)N1	i
O=C1/C(=C/c2ccccc2Cl)N2CCC1CC2	i
SMILES	TTR transcr act	others
CCn1c(C)c(C(=O)O)c2cc(OC)ccc21	i
CC1CN1P(=O)(Oc1ccccc1)N1CC1C (centres undefined)	i
CC(=O)C1C2c3ccccc3O[C@@]1(C)N=c1s/c(=C/c3ccoc3)c(=O)n12 (some centres undefined)	i
O=C(C(=O)N1CCOCC1)c1cn(Cc2ccccc2)c2ccccc12	i
Cc1ccc(-n2c(C)cc(/C=C3/C(=O)NC(=O)N(C)C3=O)c2C)cc1	i
CN1C(=O)C(Cc2ccsc2)C(=O)N(C)C1=O	12	TTR inh HuH7=i;TTR act confirm=i
Cc1ccccc1-n1c(O)c(/C=N/c2nccs2)c(=O)[nH]c1=O	i
O=C(Cc1ccccc1)OCCN1CCOCC1	i
C[C@H](NC(=O)OCc1ccccc1)C(=O)NC(Cc1ccccc1)P(=O)(Oc1ccccc1)Oc1ccccc1 (some centres undefined)	i
CCCC1(CC(C)CC)C(=O)NC(=O)NC1=O (centres undefined)	i
COc1ccc(N2C(=O)/C(=C/c3cc(C)n(-c4ccc(C)cn4)c3C)C(=O)NC2=S)c(OC)c1	11	TTR inh HuH7=i;TTR act confirm=i
CC1C2Cc3ccc(O)cc3C1(C)CCN2CC1CC1 (centres undefined)	i
COC(=O)C1=C(c2cc3ccccc3s2)C[C@@H]2CC[C@H]1N2C(=O)NC1CC1	i
CCOC(=O)C1=C(N)Oc2c(c(=O)oc3ccccc23)C12C(=O)N(C)c1ccccc12 (centres undefined)	i
CC(C)CN1Cc2cc(-c3cccc(F)c3)ccc2-n2nncc2C1	i
CCOP(=O)(OCC)/C(C#N)=C/c1ccc(Br)cc1	i
COCCOC(=O)C1=C(N)OC(C)=C(C(=O)OC)C12C(=O)Nc1ccccc12 (centres undefined)	i
COC(=O)C1C(c2ccc(Cl)cc2)CC2CCC1N2C (centres undefined)	i
CCCC(=O)Nc1ccc(N2CCN(CC)CC2)c(Cl)c1	i
O=C(c1ccccc1)N1CCC2(CC1)OCCO2	i
C[C@H](NC(=O)N1C[C@H]2C[C@@H](C1)c1cccc(=O)n1C2)C(=O)Nc1ccc(F)c(F)c1	i
CC(=O)N1Cc2cnnn2-c2ccccc2C1C#N (centres undefined)	i
COc1ccc(OC)c(NC(=O)N2C[C@H]3C[C@@H](C2)c2cccc(=O)n2C3)c1	i
Cn1cc(C(=O)OCC(=O)Nc2ccccc2)c2ccccc21	i
CN1C2CCC1CC(OC(c1ccccc1)c1ccc(Cl)cc1)C2 (centres undefined)	i

Screening results as filed in PubChem BioAssay.
